# Some of the results follow. Unmarked numbers belong to inactive results.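 How the source made its calls: active means activation above 30% in triplicate retests at 2 µM, then confirmed by visual review of the well images; inactive means the rest.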
# Assay: enhancers of VCAM1 induction in HUVEC – imaging, triplicate retest, confirmation (AID 1034);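 further: scaled per plate between unstimulated and TNFa-stimulated DMSO control wells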
# Conditions: HUVEC TNFa-stimulated VCAM-1 immunofluorescence imaging; at 2 µM; active compounds read high
compound,measurement,value
COC(=O)CN1C(=O)C2(C(C(=O)OC)=C(N)Oc3ccccc32)C2=C1CC(C)(C)CC2=O (stereo unspecified),activation,-16.1%
